Reference: PubChem BioAssay AID1159580 (chemical genetic matrix, 2015)
Where “and” joins values, the source holds several entries; their conditions need not be identical. Equal entries are not always repeated. Hit rate of the full screen: of about 5,500 compounds, about 2,000 (36%) were called active. Not shown: some 18% with an inconclusive outcome. Rule as the data show it: active = normalized growth mostly below about 0.91 (no sharp cut-off); inconclusive = no clear call, values can overlap the other calls; inactive = mostly above about 0.92. Some of the results follow.

Assay: chemical genetic growth profiling, strain panel (AID 1159580);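 also: tested at 20 µM; growth read once vehicle control cultures reached saturation at 30 °C; 1 = growth at the plate median or of vehicle wells; lower values mean less growth of the strain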
Conditions: S. cerevisiae deletion strains, growth OD

Measured: normalized growth

OC[C@@H](O)[C@@H](O[C@@H]1O[C@H](CO)[C@@H](O)[C@H](O)[C@H]1O)[C@H](O)[C@@H](O)CO
inactive: locus YAL013W, strain DEP1, hits give low values 1.01 | locus YAL021C, strain ccr4, hits give low values 0.998 | locus YAL026C, strain drs2, hits give low values 0.982 | locus YAL030W, strain snc1, hits give low values 0.993 | locus YBL061C, strain skt5, hits give low values 1.01 | locus YBR009C, strain hhf1, hits give low values 1 | locus YBR021W, strain FUR4, hits give low values 1.03 | locus YBR023C, strain chs3, hits give low values 1 | locus YBR171W, strain sec66, hits give low values 0.989 | locus YBR229C, strain ROT2, hits give low values 1.01 | locus YBR231C, strain swc5, hits give low values 0.996 | locus YBR279W, strain paf1, hits give low values 0.979 | locus YCL011C, strain gbp2, hits give low values 0.989 | locus YCL016C, strain dcc1, hits give low values 1.01 | locus YCL029C, strain bik1, hits give low values 1.02 | locus YCL061C, strain MRC1, hits give low values 1 | locus YCL069W, strain vba3, hits give low values 0.972 | locus YCR088W, strain abp1, hits give low values 0.989 | locus YDL005C, strain med2, hits give low values 0.985 | locus YDL035C, strain GPR1, hits give low values 1.03 | locus YDL040C, strain nat1, hits give low values 0.989 | locus YDL074C, strain BRE1, hits give low values 1.01 | locus YDL101C, strain DUN1, hits give low values 1.01 | locus YDL134C, strain PPH21, hits give low values 1.01 | locus YDL185W, strain tfp1, hits give low values 1.01 | locus YDL192W, strain arf1, hits give low values 1.01 | locus YDR001C, strain nth1, hits give low values 0.996 | locus YDR069C, strain doa4, hits give low values 0.981 | locus YDR101C, strain arx1, hits give low values 1 | locus YDR137W, strain rgp1, hits give low values 1 | locus YDR150W, strain NUM1, hits give low values 0.998 | locus YDR159W, strain sac3, hits give low values 0.986 | locus YDR162C, strain NBP2, hits give low values 0.979 | locus YDR195W, strain ref2 0.958 | locus YDR297W, strain sur2, hits give low values 0.992 | locus YDR318W, strain mcm21, hits give low values 1.04 | locus YDR334W, strain swr1, hits give low values 0.984 | locus YDR335W, strain msn5, hits give low values 0.992 | locus YDR388W, hits give low values 1.01 | locus YDR392W, strain spt3, hits give low values 0.951 | locus YDR502C, strain sam2, hits give low values 0.994 | locus YEL003W, strain gim4, hits give low values 0.989 | locus YEL037C, strain rad23, hits give low values 0.966 | locus YEL061C, strain CIN8 (second series), hits give low values 0.977 | locus YEL061C, strain CIN8, hits give low values 1 | locus YER015W, strain faa2, hits give low values 1 | locus YER016W, strain bim1, hits give low values 0.996 | locus YER110C, hits give low values 1.02 | locus YER111C, strain swi4, hits give low values 0.972 | locus YER155C, strain BEM2 (second series), hits give low values 1.02 | locus YER155C, strain BEM2, hits give low values 0.987 | locus YER167W, strain BCK2, hits give low values 1.06 | locus YFR010W, strain ubp6, hits give low values 0.969 | locus YGL078C, strain dbp3, hits give low values 0.987 | locus YGL086W, strain mad1, hits give low values 1.03 | locus YGL167C, strain pmr1, hits give low values 1.01 | locus YGL173C, strain kem1, hits give low values 1 | locus YGL227W, strain vid30, hits give low values 0.99 | locus YGL240W, strain doc1, hits give low values 0.99 | locus YGL248W, strain PDE1, hits give low values 1.01 | locus YGL253W, strain hxk2, hits give low values 0.999 | locus YGR078C, strain PAC10, hits give low values 1.02 | locus YGR135W, strain pre9, hits give low values 1.03 | locus YGR229C, strain SMI1, hits give low values 1.02 | locus YGR252W, strain gcn5, hits give low values 1.07 | locus YHR013C, strain ard1, hits give low values 0.989 | locus YHR027C, strain rpn1, hits give low values 1 | locus YHR030C, strain SLT2, hits give low values 1 and 0.993 | locus YHR079C, strain IRE1 (second series), hits give low values 1.01 | locus YHR079C, strain IRE1, hits give low values 1.02 | locus YHR094C, strain hxt1, hits give low values 1.01 | locus YHR129C, strain ARP1, hits give low values 1.01 | locus YHR142W, strain chs7, hits give low values 0.998 | locus YHR200W, strain rpn10, hits give low values 1.02 | locus YIL066C, strain RNR3, hits give low values 1.01 | locus YIL073C, strain SPO22, hits give low values 1.1 | locus YIL125W, strain kgd1, hits give low values 1.01 | locus YIR030C, strain dcg1, hits give low values 1.01 | locus YJL092W, strain hpr5, hits give low values 0.991 | locus YJL095W, strain BCK1 (second series), hits give low values 1 | locus YJL095W, strain BCK1, hits give low values 1.02 and 0.987 | locus YJL115W, strain asf1, hits give low values 0.98 | locus YJL129C, strain trk1, hits give low values 1.01 | locus YJL134W, strain LCB3, hits give low values 1.01 | locus YJL154C, strain vps35, hits give low values 0.984 | locus YJL164C, strain tpk1, hits give low values 1 | locus YJL166W, strain qcr8, hits give low values 0.998 | locus YJL168C, strain set2, hits give low values 1.01 | locus YJL187C, strain SWE1 (second series), hits give low values 1.01 | locus YJL187C, strain SWE1, hits give low values 0.992 | locus YJR043C, strain POL32, hits give low values 1.07 | locus YJR066W, strain TOR1, hits give low values 0.95
